Measured values from PubChem BioAssay AID744 (University of Pittsburgh Molecular Library Screening Center, 2007).
Some of the results follow. The source made the active and inactive calls.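 The calls were made as follows: active = inhibition at or above 50% in each of two repeat confirmation tests; inconclusive = one repeat below 50% inhibition, the other above; inactive = both repeats at or below 50% inhibition.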

Target: Serine/threonine-protein kinase PLK1 (Homo sapiens) (UniProt P53350)
Experiment: blockers of recombinant PLK1 peptide phosphorylation – biochemical, TR-FRET, duplicate runs, confirmation (AID 744);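 also: 0% = DMSO max control and 100% = H-89 kinase-blocked min control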
Conditions: at 10 µM, active compounds read high

Chain of Serine/threonine-protein kinase PLK1 (Homo sapiens) (P53350 whole entry, looked up): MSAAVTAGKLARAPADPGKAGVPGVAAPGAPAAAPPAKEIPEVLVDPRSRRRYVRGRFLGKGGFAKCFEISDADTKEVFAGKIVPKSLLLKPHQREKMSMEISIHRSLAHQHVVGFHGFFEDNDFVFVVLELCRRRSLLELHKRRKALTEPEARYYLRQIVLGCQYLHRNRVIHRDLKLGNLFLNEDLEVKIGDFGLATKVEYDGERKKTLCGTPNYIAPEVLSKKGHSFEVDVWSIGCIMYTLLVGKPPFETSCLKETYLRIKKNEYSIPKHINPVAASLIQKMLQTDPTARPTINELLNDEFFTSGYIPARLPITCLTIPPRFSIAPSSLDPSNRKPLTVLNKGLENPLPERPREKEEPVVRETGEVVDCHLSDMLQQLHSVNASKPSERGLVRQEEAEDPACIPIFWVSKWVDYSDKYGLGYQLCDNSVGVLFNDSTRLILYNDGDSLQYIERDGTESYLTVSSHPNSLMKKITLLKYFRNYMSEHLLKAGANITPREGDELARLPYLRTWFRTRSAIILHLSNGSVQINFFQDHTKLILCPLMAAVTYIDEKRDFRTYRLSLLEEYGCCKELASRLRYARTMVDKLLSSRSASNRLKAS

inhibition, inactive:
O=C(Nc1cccc(F)c1)c1ccc(S(=O)(=O)N2CCCC2)cc1 -12.1%
C[N+]1(CCNC(=O)/C=N/O)CCCCC1 -0.685%
CC1CN(c2cc(=O)n(Cc3ccc(F)cc3)c(=O)[nH]2)CC(C)O1 (stereo unspecified) -5.99%
COc1ccc(-c2nc(CS(=O)CC(=O)NCc3cccnc3)c(C)o2)cc1OC (stereo unspecified) -2.97%
CC1CSc2nnc(CCc3ccccc3)n21 (stereo unspecified) -11.1%
Cc1ccnc(N2C(=O)c3ccccc3C2Nc2ccc3c(c2)OCCO3)c1 (stereo unspecified) -3.64%
